Screening data (PubChem)
Only some compounds are listed: those with a hit (about 3.3% of all), similar ones and a draw of the others.
Rpn11 inh – Rpn11 (human) deubiquitinase inhibition. inhibition, % at 20 µM. human 26S proteasome, Ub4-pepOG fluorescence polarization; 20S core pre-blocked with epoxomicin. actives 0.59% (n = 360,000). O00487;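 active means inhibition at 20 µM, scaled to each plate's controls, above about 33%, limit read from the data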
CTSL1 counter – blocks F. hepatica cathepsin L1 in PFM18AAP counter-screen | recombinant F. hepatica cathepsin L1, Z-Leu-Arg-MCA fluorescence | inhibition, % at 5.96 µM | actives 0.49% (n = 300,000);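 active means inhibition above the mean of all tested compounds plus 3 SD, set per screening campaign, cut at about 17% in these data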
HNF4A DNA FP – change in binding of human HNF4 alpha to DNA; actives 0.3% (n = 360,000); HNF4a-FITC DNA binding, fluorescence polarization, 1 h; AID 1224865; activity change, % at 10 µM; P41235; in the data active means activity change above about 30%, passing the limit was not always enough
CendR NRP1 mod – modulators of CendR peptide binding to human neuropilin-1 | FAM-RPARPAR peptide binding to NRP-1, fluorescence polarization | actives 0.85% (n = 360,000) | O14786 | inhibition, % at 25 µM;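 active means inhibition or corrected inhibition above about 18%, plus a signal ratio from 0.5 to 1.5, limit read from the data, passing the limit was not always enough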
Target sequence (O14786 whole entry, looked up): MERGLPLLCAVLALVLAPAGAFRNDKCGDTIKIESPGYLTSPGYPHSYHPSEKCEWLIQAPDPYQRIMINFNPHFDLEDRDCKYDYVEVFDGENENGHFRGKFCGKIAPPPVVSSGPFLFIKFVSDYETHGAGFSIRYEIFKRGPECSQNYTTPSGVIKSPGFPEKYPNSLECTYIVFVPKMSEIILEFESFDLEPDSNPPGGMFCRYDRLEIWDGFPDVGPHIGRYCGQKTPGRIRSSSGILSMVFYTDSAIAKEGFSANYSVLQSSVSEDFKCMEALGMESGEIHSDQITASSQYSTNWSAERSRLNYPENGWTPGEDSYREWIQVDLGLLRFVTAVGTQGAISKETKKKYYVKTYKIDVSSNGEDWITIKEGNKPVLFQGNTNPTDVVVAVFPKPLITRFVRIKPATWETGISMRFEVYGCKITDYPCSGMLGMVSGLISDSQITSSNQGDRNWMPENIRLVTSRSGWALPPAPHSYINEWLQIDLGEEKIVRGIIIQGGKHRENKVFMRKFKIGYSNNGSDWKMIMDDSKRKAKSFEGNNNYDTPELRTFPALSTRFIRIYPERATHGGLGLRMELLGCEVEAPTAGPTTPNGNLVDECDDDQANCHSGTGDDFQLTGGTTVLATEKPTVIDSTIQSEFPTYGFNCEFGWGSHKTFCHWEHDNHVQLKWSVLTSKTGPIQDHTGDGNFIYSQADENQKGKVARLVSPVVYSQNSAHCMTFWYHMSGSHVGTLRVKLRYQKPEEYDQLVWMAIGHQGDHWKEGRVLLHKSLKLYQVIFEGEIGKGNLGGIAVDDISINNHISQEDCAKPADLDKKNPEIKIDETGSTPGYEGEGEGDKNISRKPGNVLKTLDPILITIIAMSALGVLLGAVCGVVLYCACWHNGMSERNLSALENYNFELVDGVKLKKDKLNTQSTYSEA
PHOSPHO1 inh – inhibitors of human PHOSPHO1 phosphatase; inhibition, % at 13.3 µM; actives 1.1% (n = 290,000); recombinant PHOSPHO1, absorbance phosphatase assay; Q8TCT1; AID 1565; in the data active means inhibition above about 60%
TPT1 inhibitor – inhibitors of Candida albicans tRNA 2'-phosphotransferase TPT1; inhibition, % at 5 µM; actives 0.81% (n = 300,000); recombinant caTPT1, FP RNA substrate dephosphorylation;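 active means inhibition above the mean of all tested compounds plus 3 SD, set per screening campaign, cut at about 24% in these data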
Each line names hits and unclear results; the compound was inactive in the other large screens; ! = not active in a repeat.

CCCc1sc(N)nc1-c1ccc(C)cc1	CendR NRP1 mod 17
O=C(c1ncn(Cc2ccccc2)c1C(=O)N1CCc2ccccc2C1)N1CCc2ccccc2C1	CendR NRP1 mod 29.5 (no result: CTSL1 counter, PHOSPHO1 inh, TPT1 inhibitor)
O=C(c1cccc(N2C(=O)C3CC=CCC3C2=O)c1)N1CCN(c2ccccc2)CC1 (centres undefined)	none
CN(CCNC(=O)c1ccc(CS(=O)(=O)c2c(Cl)cccc2Cl)o1)CCc1ccccc1	PHOSPHO1 inh 65
CCCc1cc(C(=O)Nc2ccc(C(C)=O)cc2)no1	CTSL1 counter 16.9
COc1ccc(NC(=O)CN(C)C(=O)/C=C/c2cn(-c3ccccc3)nc2-c2ccc(F)cc2)cc1	none (no result: PHOSPHO1 inh)
CCCSc1ccc(C(=O)Nc2ccc(Cl)cc2)cn1	CendR NRP1 mod 28
CCn1c(-c2ccccc2Cl)nn(CC(=O)Nc2ccc(OC)cc2)c1=S	none
CC(C)(C)c1ccc(C(=O)CCCSC2=C(C#N)C(c3ccco3)C3=C(CCCC3=O)N2)cc1 (centres undefined)	PHOSPHO1 inh 71.1
COc1ccc(CN(C)C(=O)C(Cc2ccccc2)NC(=O)c2ccccc2)c(OC)c1 (centres undefined)	none (no result: PHOSPHO1 inh)
CCCCCC(C)NC(=S)NC(=O)c1cc(S(=O)(=O)N2CCOCC2)ccc1C (centres undefined)	CendR NRP1 mod 26
O=C(O)c1ccc(CP(=O)(c2ccccc2)c2ccccc2)cc1	none
Nc1nc(SCC(=O)C23CC4CC(CC(C4)C2)C3)n[nH]1	PHOSPHO1 inh 88
O=c1[nH]c2cc3c(cc2cc1C(c1nnnn1CC1CCCO1)N1CCCC1)OCO3 (centres undefined)	none
CCOC(=O)c1c(C)[nH]c(C)c1C(=O)COC(=O)/C=C/c1ccc(Cl)cc1	none
O=C(CCC(=O)c1cccs1)NNC(=O)c1ccccc1Cl	CendR NRP1 mod 27 (no result: CTSL1 counter, PHOSPHO1 inh, TPT1 inhibitor)
C[N+]1(C)CCC(=C(c2ccccc2)c2ccccc2)CC1	none (no result: PHOSPHO1 inh)
O=C(CCc1nc(-c2ccccc2)no1)NCC1CCCO1 (centres undefined)	none
COc1ccc(CCC(=O)OCC(=O)NC(=O)c2ccc(Cl)cc2)cc1	none (no result: CTSL1 counter, PHOSPHO1 inh, TPT1 inhibitor)
Cc1ccc2ccc(S(=O)(=O)NCc3ccco3)cc2c1	none
COc1ccc2oc(C(=O)OCC(=O)NC(=O)c3ccccc3)c(C)c2c1	none
O=[N+]([O-])c1nn(-c2ccc(Cl)cc2)n(O)c1=NCc1ccncc1	CTSL1 counter 17.8
COc1ccc(CNC(=O)CN2C(=O)COc3ccc(S(=O)(=O)NC4CCCC4)cc32)cc1	none
Cc1ccc(/C=C2\SC(=S)N(/N=C/c3cc([N+](=O)[O-])ccc3O)C2=O)o1	Rpn11 inh 46
O=C1O[C@@H](c2ccc(O)cc2)Cc2cccc(O)c21	CendR NRP1 mod 30 (no result: CTSL1 counter, PHOSPHO1 inh, TPT1 inhibitor)
COCCCn1c(=O)/c(=C\c2ccc(OC(F)F)c(OC)c2)s/c1=C(/C#N)C(=O)NCCOC	HNF4A DNA FP 74 (not shown: Rpn11 inh)
C/C=C/c1cccc(-c2nc(C(=O)N3CCCCC3)cc3c2[C@H](CCO)N(C(=O)NC(C)C)C3)c1	CendR NRP1 mod 22 (no result: Rpn11 inh, CTSL1 counter, PHOSPHO1 inh, TPT1 inhibitor)
COc1ccc([C@H]2CC(=O)C=C(c3ccc(C)cc3)C2)cc1OC	none (no result: CTSL1 counter, PHOSPHO1 inh, TPT1 inhibitor)
CC12CNCC(C)(CN(C(c3ccccc3)c3ccccc3)C1)C2	CendR NRP1 mod 31.0
CSCCC(NS(=O)(=O)c1ccccc1F)C(=O)NCC(C)(C)N1CCOCC1 (centres undefined)	none (no result: CTSL1 counter, PHOSPHO1 inh, TPT1 inhibitor)
O=[N+]([O-])c1ccc(N2CCN(c3ccccc3Cl)CC2)cn1	CTSL1 counter 21
O=C(COc1cccc2ccccc12)NNC(=O)C1CCCO1 (centres undefined)	none
CC(C)C(=O)Nc1sc2c(c1C(N)=O)CCN(Cc1ccccc1)C2	none
CC(C)CC1=C/C(=C/c2ccc(-c3ccccc3)o2)C(=O)O1	Rpn11 inh 53.2
CC1CC1c1ccc(/C=C(\C#N)C(=O)Nc2ccc(Cl)cc2)o1 (centres undefined)	none
Cc1c(N2C(=O)/C(=C/c3ccc(N(C)C)cc3)N(C)C2=S)c(=O)n(-c2ccccc2)n1C	HNF4A DNA FP 55.4 (not shown: Rpn11 inh, CTSL1 counter, PHOSPHO1 inh, TPT1 inhibitor)
CCOC(=O)c1sc(NC(=O)C(CC)Sc2nnc3c4ccccc4n(C(C)C)c3n2)nc1C (centres undefined)	PHOSPHO1 inh 68.4 (no result: CTSL1 counter, TPT1 inhibitor)
CCCOC(=O)CSC1=C(C#N)C(c2ccccc2OCC)C(C#N)C(=O)N1 (centres undefined)	PHOSPHO1 inh 75.4
COc1cc(/C=C2\CCC(C3CCCC3)C2=O)cc(OC)c1OC (centres undefined)	CTSL1 counter 27
CCCCC(c1nnnn1CC1CCCO1)N1CCN(c2nc3ccccc3s2)CC1 (centres undefined)	CendR NRP1 mod 17.9 (no result: CTSL1 counter, TPT1 inhibitor)
CC(=O)c1c(C)[nH]c(C(=O)CSc2nnc(-c3ccco3)n2Cc2ccccc2)c1C	PHOSPHO1 inh 62
COc1ccccc1NC(=O)CSc1ccc2nnc(CCNC(=O)c3ccccc3)n2n1	none
CCOC(=O)N1CCN(C(=O)c2cc3n(n2)C(C(F)(F)F)CC(c2ccc4c(c2)OCO4)N3)CC1 (centres undefined)	CendR NRP1 mod 22
CCOc1c(Cl)cc(/C=N/NC(N)=S)cc1OC	CTSL1 counter 25.9
CC(C)(C)NC(=O)Cn1c(SCC(N)=O)nc2ccccc21	none
O=C(Nc1nnc(COc2ccc(Cl)cc2)s1)c1cccs1	PHOSPHO1 inh 80.2
C=CCOC(=O)C1=C(C)NC(SCC(=O)N(CC)CC)=C(C#N)C1c1ccccc1 (centres undefined)	none
O=C(CSc1nnc(-c2cnccn2)n1Cc1ccco1)c1ccccc1	PHOSPHO1 inh 90
Cc1ccn2c(=O)c(C(=O)NCCCN3CCCC3=O)c(O)nc2c1	CTSL1 counter 50
Cc1cc(C)n(-c2nnc3n2N=C(c2c[nH]c4ccccc24)CS3)n1	CendR NRP1 mod 23
COC(=O)N/N=C(C)/C=C/c1ccccc1	none (no result: PHOSPHO1 inh)
CCOC(=O)c1c(S(=O)(=O)NCC(=O)NCc2ccccc2Cl)c(C)n(C)c1C	PHOSPHO1 inh 62
O=C(Nc1ccnn1C1CCN(C(=O)c2ccc(F)c(Cl)c2)CC1)C1CC1	none
N#C/C(N=Nc1ccccc1O)=N\Nc1ccccc1O	CTSL1 counter 34 (no result: PHOSPHO1 inh)
O=C(c1ccccc1)N1CCN(CC(O)COc2ccc(Br)cc2)CC1 (centres undefined)	none
CCOC(=O)c1ccc(NC(=O)c2nc[nH]c2C(=O)N[C@@H](C)CO)cc1	none (no result: CTSL1 counter, PHOSPHO1 inh, TPT1 inhibitor)
CC(C)C[C@H](NC(=O)OC(C)(C)C)C(=O)N[C@@H](CO)[C@H](O)[C@@H]1C[C@@H]1C(=O)N1CCCC1	CTSL1 counter 45
O=C(COc1coc(CN2CCc3ccccc32)cc1=O)N1CCCCC1	CTSL1 counter 21.5 (no result: PHOSPHO1 inh)
COc1cc2c(C#N)c(N3CCCC3)nc(N)c2c(N)n1	CendR NRP1 mod 30!
